AMA1-RON2 inh = qHTS for Inhibitors of AMA1-RON; Towards Development of Antimalarial Drug Lead: Primary Screen; Plasmodium falciparum AMA1 (3D7) - RON2 peptide interaction; AlphaScreen AMA1-biotinylated RON2 peptide binding; Potency, µM (titrated, usually from 58.2 µM), without a hit: at the highest dose activity change, negative = inhibition, hits mostly inhibitors; hit rate 0.2% among 360,000; AID 720542, 2013;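 further: potency means the concentration at half of the fitted maximal effect; 0% = vehicle wells and -100% = peptide control; nearly all actives have a fitted effect of over 45% in size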
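AMA1 (3D7) with his tag at 25 nM final met compounds first, then biotinylated RON2 peptide at 25 nM; detection used donor plus acceptor beads, 10 µg/mL apiece, read by AlphaScreen after 30 min at room temperature.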
SARS PLpro yeast = qHTS of Yeast-based Assay for SARS-CoV PLP; S. cerevisiae expressing SARS-CoV PLpro, growth rescue; Potency, µM (series often up to 32.9 µM), without a hit: top-dose activity, positive = growth rescue, hits mostly activators; hit rate 0.19% among 330,000; calls by dose curve; further: potency means the concentration at half of the fitted maximal effect; 0% is about no effect; nearly all actives have a fitted effect of over 55% in size
Cycloheximide cs = Cycloheximide Counterscreen for Small Molecule Inhibitors of Shiga Toxin; cell reporter, cycloheximide protein synthesis inhibition counterscreen; max response, %; hit rate 12% among 300,000; in the data active means max response mostly above about 13%, no sharp cut-off; inactive means mostly below about 14%; further: read at 38.3 µM for the half of the compounds with a filed dose; 0% is about no effect
Pf growth 96h = Primary qHTS for delayed death inhibitors of the malarial parasite plastid, 96 hour incubation. P. falciparum luciferase reporter growth, 96 h. Potency, µM (doses to about 28.7 µM), without a hit: at the top dose activity change, negative = inhibition, usual class: inhibitors. hit rate 6.9% among 320,000. AID 504834, 2011; further: potency means the concentration at half of the fitted maximal effect; on the % scale 0 is the no-effect control and ±100 the full control effect
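Plates of compound plus infected erythrocytes (2% hematocrit, 0.05% parasitemia final) incubate 96 hours, 37 C, 5% CO2. Detection reagent added; reduced luminescence from the parasites' luciferase reporter flags inhibition.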
Shiga toxin inh = A qHTS for Small Molecule Inhibitors of Shiga Toxin. inhibition, % at 38.7 µM. Vero cells, Shiga toxin protein synthesis inhibition reporter. AID 2315, 2010. hit rate 9.2% among 290,000; in the data active means inhibition mostly above about 28%, no sharp cut-off; inactive means mostly below about 43%; further: 0% is about no effect
Pf growth 48h = Primary qHTS for delayed death inhibitors of the malarial parasite plastid, 48 hour incubation; P. falciparum luciferase growth in erythrocytes, 48 h; Potency, µM (series often up to 28.7 µM), for inactives: at the highest dose activity change, negative = inhibition, most hits filed as inhibitors; hit rate 5.9% among 310,000; AID 504832, 2011; further: potency means the concentration at half of the fitted maximal effect; on the % scale 0 is the no-effect control and ±100 the full control effect
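Luciferase-expressing parasites in RBCs, 2% Hct / 0.1% parasitemia final; RPMI 1640 + 0.5% Albumax; 37 C, 5% CO2, one generation; luminescence read-out, lower signal = inhibition.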
Numbers without * were called inactive; [ ] = another dose, or the depositor's remark. Rows were chosen to be rich in hits. Some 19% of all compounds tested hit in one or more screens of this group. Unless noted, the call rests on the fitted dose curve; in most records, active means well fitted curve in the direction sought with a large enough effect; inconclusive means small, poorly fitted or top-dose-only effect, or another doubt; inactive means no such curve, though single readings can be large; an effect the other way counts as inactive or inconclusive.

What do the screens show for `Cc1ccc(S(=O)ONc2cccc(NOS(=O)c3ccc(C)cc3)c2)cc1` (centres undefined)?
AMA1-RON2 inh: -2.0%

What do the screens show for `Cc1ccccc1C(=O)Nc1ccc(N2CCCC2)cc1`?
AMA1-RON2 inh: 3.8%; SARS PLpro yeast: -2.2%; Cycloheximide cs: 35.2*; Pf growth 96h: -23.8%; Shiga toxin inh: 56.8*; Pf growth 48h: 28.5%

Results for CCOc1ccccc1-c1cc(C(=O)N/N=C/c2ccc3c(c2)OCO3)c2ccccc2n1 ?
AMA1-RON2 inh: -9.1%; SARS PLpro yeast: 2.5%; Cycloheximide cs: -3.1; Shiga toxin inh: 34.5; Pf growth 48h: 2.33µM*

Results for COc1ccc(C(CCNC(C)c2ccccc2)C(C)C)cc1 (centres undefined) ?
AMA1-RON2 inh: -3.3%; SARS PLpro yeast: 0.6%; Cycloheximide cs: 1.4; Pf growth 96h: 9.28µM*; Shiga toxin inh: -3.9; Pf growth 48h: 9.28µM*

What do the screens show for `CCOc1ccccc1NC(=O)CCCn1cc([N+](=O)[O-])cn1`?
AMA1-RON2 inh: -1.1%; SARS PLpro yeast: -4.0%; Cycloheximide cs: 9.0; Pf growth 96h: 3.29µM*; Shiga toxin inh: 3.1; Pf growth 48h: 11.1%

How did CCOC(=O)CN1C(=O)N2C[C@H]3CON(C)[C@H]3C[C@H]2c2ccccc21 do in these assays?
AMA1-RON2 inh: 1.5%

Results for COc1cccc(CN2CCNC(=O)C2CC(=O)NCCCn2ccnc2)c1 (centres undefined) ?
AMA1-RON2 inh: -12.1%; SARS PLpro yeast: 0.7%; Cycloheximide cs: -1.2; Pf growth 96h: 14.6%; Shiga toxin inh: -14.0; Pf growth 48h: -5.4%

What do the screens show for `COc1ccc(NC(=O)CS(=O)CC(=O)Nc2cccc3cccnc23)cc1` (centres undefined)?
AMA1-RON2 inh: 30.2%; SARS PLpro yeast: 11.8%; Cycloheximide cs: -6.9; Pf growth 96h: inconclusive; Shiga toxin inh: 26.9; Pf growth 48h: 5.9%

What do the screens show for `Cc1cc(OCc2cc(C(=O)N(Cc3nccn3C)C(C)C)no2)cc(C)c1Cl`?
AMA1-RON2 inh: -7.1%; SARS PLpro yeast: 1.9%; Cycloheximide cs: 26.2*; Pf growth 96h: 14.7µM*; Shiga toxin inh: 55.4*; Pf growth 48h: -0.4%

Results for COc1ccc(CCN(C)C(=O)C2CCN(C(=O)Nc3ccccc3)CC2)cc1OC ?
AMA1-RON2 inh: -25.0%; SARS PLpro yeast: -3.1%; Pf growth 96h: 3.1%; Pf growth 48h: 9.4%

Results for COc1ccc(CNc2ncc(-c3ccc(Br)cc3)n2C)cc1OC ?
AMA1-RON2 inh: inconclusive; SARS PLpro yeast: 3.5%; Cycloheximide cs: -1.6; Pf growth 96h: 13.1µM*; Shiga toxin inh: -6.8; Pf growth 48h: inconclusive

What do the screens show for `[O-][n+]1c(/C=C/c2ccccc2)ccc2ccccc21`?
AMA1-RON2 inh: -8.2%; SARS PLpro yeast: -1.5%; Cycloheximide cs: 28.7*; Pf growth 96h: 6.57µM*; Shiga toxin inh: 30.9*; Pf growth 48h: 110.3%

How did COC(=O)c1ccc(=O)c2nc3/c(=C/O)c(O)cc(=O)c3[nH]c12 do in these assays?
AMA1-RON2 inh: 1.26µM*; SARS PLpro yeast: 3.16µM*; Cycloheximide cs: 0.6; Pf growth 96h: inconclusive; Shiga toxin inh: 10.8; Pf growth 48h: inconclusive

How did C=CCSc1nc2sc3c(c2c(=O)[nH]1)CCC3 do in these assays?
AMA1-RON2 inh: 10.6%; SARS PLpro yeast: 1.4%; Cycloheximide cs: -0.5; Pf growth 96h: 18.1%; Shiga toxin inh: 27.2; Pf growth 48h: 12.1%

What do the screens show for `Cc1cc(-c2nnc(CCC(=O)NC(C)c3ccc(F)cc3)o2)no1` (centres undefined)?
AMA1-RON2 inh: -4.0%; SARS PLpro yeast: -0.7%; Cycloheximide cs: 10.1; Pf growth 96h: inconclusive; Shiga toxin inh: 42.8; Pf growth 48h: 40.8%

What do the screens show for `CCCN(C(=S)Nc1ccccc1)C1CCS(=O)(=O)C1` (centres undefined)?
AMA1-RON2 inh: -0.7%; SARS PLpro yeast: -0.7%; Cycloheximide cs: -3.4; Pf growth 96h: inconclusive; Shiga toxin inh: -16.4; Pf growth 48h: 32.1%

What do the screens show for `CCN1CCN(C2=C(NS(=O)(=O)c3ccc(C)cc3)C(=O)c3ccccc3C2=O)CC1`?
AMA1-RON2 inh: 0.2%; SARS PLpro yeast: -3.8%; Cycloheximide cs: 23.1*; Pf growth 96h: 1.65µM*; Shiga toxin inh: 37.7; Pf growth 48h: 2.94µM*

What do the screens show for `O=C(Cn1c(=O)oc2ccccc21)N1CCCC1`?
AMA1-RON2 inh: -2.9%; SARS PLpro yeast: 0.6%; Cycloheximide cs: 0.7; Pf growth 96h: 2.8%; Shiga toxin inh: -5.7; Pf growth 48h: -5.8%

What do the screens show for `CC1=Nc2nc(N3CCCCC3)c(C#N)c3c4c(nc(c23)N1)N(c1ccc(C(C)C)cc1)C(=O)C4`?
AMA1-RON2 inh: 4.2%[11.6 µM]; SARS PLpro yeast: -3.2%; Cycloheximide cs: -0.5; Pf growth 96h: 1.17µM*; Shiga toxin inh: -13.4; Pf growth 48h: inconclusive

What do the screens show for `CC(=O)N[C@@H]1C(O[C@H]2O[C@H](C(=O)O)C(O)[C@H](O)[C@H]2O)[C@H](O)[C@@H](CO)O[C@H]1O[C@@H]1C(C(=O)O)O[C@@H](O[C@H]2[C@H](O)[C@@H](CO)OC(O)[C@@H]2NC(C)=O)[C@H](O)[C@H]1O` (some centres undefined)?
Pf growth 96h: 1.69µM*; Pf growth 48h: 2.2%

What do the screens show for `Nc1nc2ccc(Cc3ccncc3)cc2s1`?
AMA1-RON2 inh: -3.6%; SARS PLpro yeast: 0.9%; Cycloheximide cs: 20.4*; Pf growth 96h: 93.5%; Shiga toxin inh: 77.5*; Pf growth 48h: 54.7%

Results for CC1CCN(CCCNC(=O)c2cc3sccc3n2C)CC1 ?
AMA1-RON2 inh: -3.7%; SARS PLpro yeast: -8.5%; Cycloheximide cs: -6.0; Pf growth 96h: -2.9%; Shiga toxin inh: -17.9; Pf growth 48h: 8.4%

Results for Nc1nc(-c2ccco2)nn1C(=O)c1ccc([N+](=O)[O-])cc1 ?
AMA1-RON2 inh: -1.4%; SARS PLpro yeast: 0.2%; Cycloheximide cs: -4.0; Pf growth 96h: inconclusive; Shiga toxin inh: -13.6; Pf growth 48h: 23.9%

Results for CC(=O)Nc1ccccc1C(=O)C(=O)Nc1ccc(C)c(F)c1 ?
AMA1-RON2 inh: 3.9%; SARS PLpro yeast: inconclusive; Cycloheximide cs: 58.8*; Pf growth 96h: inconclusive; Shiga toxin inh: 102.8*; Pf growth 48h: 207.7%

How did CC[C@]12c3[nH]c4ccccc4c3CCN1C(=O)C(CC(=O)NCCCN(C)C)C[C@@H]2C(=O)N1CCN(C(=O)c2ccco2)CC1 (some centres undefined) do in these assays?
AMA1-RON2 inh: -5.2%; SARS PLpro yeast: -7.2%

Results for COc1ccc2nc(NC(=O)C3=NN(c4ccccc4)C(=O)CC3)sc2c1 ?
AMA1-RON2 inh: 49.4%; SARS PLpro yeast: -2.4%; Cycloheximide cs: 18.4*; Pf growth 96h: inconclusive; Shiga toxin inh: 26.5; Pf growth 48h: 41.2%

Results for O=C(NC(=S)NCC1CCCO1)c1ccc(Cl)cc1Cl (centres undefined) ?
AMA1-RON2 inh: 8.9%; SARS PLpro yeast: 19.8%; Cycloheximide cs: 16.0*; Pf growth 96h: inconclusive; Shiga toxin inh: 56.1*; Pf growth 48h: 7.1%

Assay outcomes (PubChem)
